# Screens deposited in PubChem BioAssay by NMMLSC.
# Hits are enriched below; roughly 1.2% of the tested compounds scored in any of these assays.
# RGS7-Gao = regulators of human RGS7-Galphao interaction. Multiplexed bead flow cytometry, RGS7-Galphao binding; actives lie on both sides. 0.35% of 220,000 active. binding response (% of control), % at 10 µM; in the data active = binding response below about 49% or above about 150%; inconclusive = no clear call, values can overlap the other calls; inactive = in between;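 note: fluorescent Galphao held in activated GDP-AlF4 state binding bead-coupled RGS7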
# Target sequence (P09471 whole entry, looked up): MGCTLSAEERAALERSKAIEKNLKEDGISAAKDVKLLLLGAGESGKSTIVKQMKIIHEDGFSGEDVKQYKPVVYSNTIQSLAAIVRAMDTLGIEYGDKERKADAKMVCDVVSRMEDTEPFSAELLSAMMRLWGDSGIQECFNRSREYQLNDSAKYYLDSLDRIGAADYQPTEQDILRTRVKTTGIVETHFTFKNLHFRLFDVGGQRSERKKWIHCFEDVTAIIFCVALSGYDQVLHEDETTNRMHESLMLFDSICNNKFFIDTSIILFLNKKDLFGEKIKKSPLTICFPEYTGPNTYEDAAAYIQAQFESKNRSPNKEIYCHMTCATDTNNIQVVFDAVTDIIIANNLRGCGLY
# Avidin fluor = avidin bead compound fluorescence profile; Avidin beads, compound fluorescence 488/530 nm, flow cytometry; stronger effect = higher value; fluorescence (KMESF) at 10 µM; 0.38% of 220,000 active; in the data active = fluorescence above about 47
# RGS8-Gao = human RGS8-Galphao interaction regulation | response (percent of control binding), % at 10 µM | multiplexed bead flow cytometry, RGS8-Galphao binding; actives lie on both sides | AID 1423 | P09471 | 0.34% of 220,000 active; in the data active = response below about 60% or above about 140%; inactive = in between;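 note: Galphao activated as the GDP aluminium fluoride complex binding bead-coupled RGS8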
# RGS4-Gao reg = human RGS4-Galphao interaction regulation; binding response (% of control), % at 10 µM; 0.33% of 220,000 active; Multiplexed bead flow cytometry, RGS4-Galphao binding; actives lie on both sides; in the data active = binding response below about 49% or above about 150%; inactive = in between;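 note: fluorescent Galphao activated with aluminum fluoride binding bead-coupled RGS4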
# GSH fluor = GSH bead compound fluorescence profile; 0.25% of 190,000 active; fluorescence (KMESF) at 10 µM; GSH beads flow cytometry, compound fluorescence 488/530 nm; stronger effect = higher value; in the data active = fluorescence above about 89;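 note: glutathione beads carrying GST-tagged Bcl family fusion proteins plus one bare bead set; values are compound well signal with DMSO vehicle wells as background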
# RGS16-Gao HTS = regulators of human RGS16-Galphao interaction; 0.38% of 220,000 active; bead-based flow cytometry RGS16-Galphao binding, fluorescence; actives lie on both sides; binding response (% of control), % at 10 µM; O15492+P09471;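 note: Galphao activated by GDP with aluminum fluoride before binding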
# RGS4-Gao HTS = RGS4-Galphao interaction regulator (human). shares compounds with RGS16-Gao HTS. multiplexed bead flow cytometry, RGS–Galpha-o binding. RGS4–Galpha-o binding response, % at 10 µM. 99% of 1,600 active;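 note: fluorescently labeled Galpha-o bound to GDP with aluminium fluoride binding biotinylated RGS beads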
# Avidin counter = biotin-avidin bead binding disruption counter-screen; 1,700 tested, under 10 active; shares compounds with RGS16-Gao HTS; streptavidin beads, fluorescein-biotin binding, flow cytometry; inhibition, % at 10 µM;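 active = inhibition above 50%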;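 note: median green fluorescence of gated singlet beads compared with DMSO control wells; 0% = DMSO wells and 100% = complete loss of bead fluorescence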
# RGS8-Gao confirm = confirmation of regulators of human RGS8-Galphao interaction | shares compounds with RGS16-Gao HTS | bead-based flow cytometry RGS8-Galphao binding, fluorescence; actives lie on both sides | 3% of 1,700 active | binding response (% of control), % at 10 µM; in the data active = binding response below about 72% or above about 130%; inactive = in between;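 note: Galphao activated as GDP AlF4 complex before binding bead RGS8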
# RGS7-Gao confirm = confirmation of regulators of human RGS7-Galphao interaction; response (percent of control binding), % at 10 µM; bead-based flow cytometry RGS7-Galphao binding; actives lie on both sides; shares compounds with RGS16-Gao HTS; 7.8% of 1,700 active; AID 1837; in the data active = response below about 75% or above about 130%; inactive = in between;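 note: fluorescent Galphao activated with GDP and aluminum fluoride binding bead-coupled RGS7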
# RGS16-Gao conf = RGS16-Galphao interaction regulation, single point confirmation | AID 1838 | shares compounds with RGS16-Gao HTS | response (% of control binding), % at 10 µM | 4% of 1,700 active | bead-based flow cytometry, RGS16-Galphao binding; actives lie on both sides; in the data active = response below about 74% or above about 130%; inactive = in between;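 note: Galphao activated as the GDP aluminium fluoride complex binding bead-coupled RGS16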
# RGS4-Gao single = confirmation of regulators of human RGS4-Galphao interaction; shares compounds with RGS16-Gao HTS; RGS4-Galphao binding, multiplexed bead flow cytometry; actives lie on both sides; binding response (% of control), % at 10 µM; 4% of 1,700 active; in the data active = binding response below about 74% or above about 130%; inactive = in between
# RGS19-Gao conf = confirmation of regulators of human RGS19-Galphao interaction. response (percent of control binding), % at 10 µM. 5% of 1,700 active. shares compounds with RGS16-Gao HTS. AID 1841. bead-based flow cytometry RGS19-Galphao binding; actives lie on both sides; in the data active = response below about 50% or above about 160%; inactive = in between;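 note: 100% = no compound control and 0% = blank background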
# Numbers without * were called inactive; u = inconclusive; x = no result given; [ ] = dose if it differs, or a comment. Unless noted, the rule behind the calls is not given here.
SMILES,RGS7-Gao,Avidin fluor,RGS8-Gao,RGS4-Gao reg,GSH fluor,RGS16-Gao HTS,Avidin counter,RGS8-Gao confirm,RGS7-Gao confirm,RGS16-Gao conf,RGS4-Gao single,RGS19-Gao conf,others
CC1CCN(S(=O)(=O)c2cc(C(=O)N3CCN(c4ncccn4)CC3)ccc2Br)CC1,101,15,102,100,9,104,x,x,x,x,x,x,
CC1S/C(=N/N=C/c2ccco2)N(Cc2ccc(F)cc2)C1=O (centres undefined),u,5,98,100,x,100,x,x,x,x,x,x,
Cc1[nH]c2ccccc2c1SCC(=O)O,97,7,101,100,15,101,x,x,x,x,x,x,
CCN1/C(=C\C=C(C(C)=O)C(C)=O)Sc2ccccc21,98,6,100,95,14,94,x,x,x,x,x,x,
Cc1cccc(Nc2sc(C(=O)c3cc4cc(Cl)ccc4o3)c(N)c2C#N)c1,u,7,100,113,x,110,x,x,x,x,x,x,
Cc1cc(NC(=O)C2CCCCC2)n(-c2nc3ccccc3[nH]2)n1,99,9,100,101,10,102,x,x,x,x,x,x,
Cc1cccc(NC(=O)C2Cc3ccccc3CN2C(=O)OCc2ccccc2)c1C (centres undefined),90,6,79,91,6,12*,-2,111,102,118,102,116,RGS4-Gao HTS=91*
CO/N=C/C(=N\Nc1ccc(C)cc1)C(=O)c1ccc(OC)cc1,105,10,105,101,14,107,x,x,x,x,x,x,
CC(=O)Oc1ccc(C2OC(=O)c3ccccc3N2C(C)=O)cc1 (centres undefined),x,x,106,x,40,x,0,98,97,96,98,100,
COC(=O)C(F)(F)Sc1c(C)[nH]c2ccccc12,158*[activator],143*,111,119,26,117,0,104,100,102,102,102,RGS4-Gao HTS=119*
CC(C)Cc1nnc(NC(=O)CSc2ccccn2)s1,x,x,x,x,39,x,0,102,97,102,99,105,
CCC(Oc1cc(Cl)ccc1Cl)C(=O)NNC(=O)CCC(=O)O (centres undefined),81,1,60,80,11,13*,0,98,104,100,101,85,RGS4-Gao HTS=80*
CCSC(C)CC1CC(=O)CC(=O)C1 (centres undefined),x,x,x,x,41,x,3,96,101,98,100,88,
COc1ccccc1OCCOCCOc1c(C)cc(C)cc1Br,106,13,122,110,9,227*[activator],2,97,96,98,99,93,RGS4-Gao HTS=110*
COc1ccc(CC(=O)N2CCCc3ccccc32)cc1OC,101,10,96,100,34,85,x,x,x,x,x,x,
